In the library only some 19% were active in any assay of this set; here they are far more common.
IL-1B inflam inh = inhibitors of inflammasome signaling (IL-1 beta secretion) | THP-1 LPS/ATP IL-1B secretion, AlphaLISA, 16 h; active compounds read low | activity change, % at 57.5 µM | hit rate 4.7% among 360,000 | AID 743279; in the data active means activity change below about -50%; inconclusive means mostly about -30% to -49%
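THP-1 cells pretreated 1 hr with compounds (up to 57.5 uM final), then stimulated with LPS (250 ng/mL final) plus ATP (1.25 mM final); secreted IL-1B measured by AlphaLISA after 16 hr, decreased signal indicating inhibition.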
TDP1 cell CPT = growth inhibition of DT40 Tdp1-/-;hTDP1 cells with camptothecin (screen for TDP1 inhibitors). chicken DT40 Tdp1-/-;hTDP1 cells + 20 nM CPT, ATP luminescence, 48 h. Potency, µM (titrated, usually from 46.2 µM), actives largely listed as inhibitors. hit rate 12% among 420,000. AID 686979; further: nearly all actives have a fitted effect of over 55% in size
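Cell growth measured by CellTiter-Glo luminescence after a minimum 48 h, 37 C compound exposure with 20 nM CPT in Tdp1-knockout DT40 cells stably expressing hTDP1, seeded 400/well; qHTS titration format.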
HT1080 IDH1KD tx = HT-1080 IDH1 knockdown cell toxicity (counter line); Potency, µM (series often up to 46.1 µM), actives largely listed as cytotoxic; HT-1080 IDH1 knockdown viability, ATP luminescence, 48 h; hit rate 2% among 360,000; AID 686971
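Luminescent ATP read-out (CellTiter-Glo, 10 min at room temperature) after 48 h compound exposure at 37 °C gave viability of IDH1-knockdown HT-1080 cells. Activity was normalised to DMSO and cell-free wells, then fitted as concentration-response curves.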
HT1080-NT tox = kills 2HG-producing HT-1080-NT fibrosarcoma cells. Potency, µM (titrated, usually from 46.1 µM), actives largely listed as cytotoxic. AID 686970. HT-1080-NT fibrosarcoma viability, CellTiter-Glo ATP luminescence, 48 h. hit rate 1.6% among 360,000;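 further: NT is the 2HG producing partner of a matched IDH1 knockdown line; nearly all actives have a fitted effect of over 55% in size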
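HT-1080-NT; 750 cells/well; 5% FBS RPMI; 48 h compound, 37 degrees C; CellTiter-Glo luminescence; curve fitting and curve-class assignment.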
TDP1 cell noCPT = qHTS for Inhibitors of human tyrosyl-DNA phosphodiesterase 1 (TDP1): qHTS in cells in absence of CPT. DT40 Tdp1-/- hTDP1 cells, no CPT, ATP luminescence, 48 h. Potency, µM (series often up to 46.2 µM), most hits filed as inhibitors. hit rate 15% among 420,000. AID 686978, 2013; further: nearly all actives have a fitted effect of over 55% in size
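A cellular qHTS used chicken DT40 cells lacking endogenous Tdp1 but carrying stably transfected human TDP1. Compounds were applied without camptothecin, and cell growth kinetics were judged by ATP-dependent luminescence after ≥48 hr.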
A number is an active result; i = inactive; ? = inconclusive; nt = not tested or not shown; [ ] = another dose, or the depositor's remark. Unless noted, the call rests on the fitted dose curve; in most records, active means well fitted curve in the direction sought with a large enough effect; inconclusive means small, poorly fitted or top-dose-only effect, or another doubt; inactive means no such curve, though single readings can be large; an effect the other way counts as inactive or inconclusive.

SMILES | IL-1B inflam inh | TDP1 cell CPT | HT1080 IDH1KD tx | HT1080-NT tox | TDP1 cell noCPT
Cc1cc(Nc2ccccc2C)nc(-n2nc(C)cc2C)n1 | nt | 4.6µM | nt | nt | 5.2µM
Cc1nc(N[C@@H](Cc2ccccc2)C(=O)O)c2oc3ccccc3c2n1 | i | i | i | i | i
O=C1Nc2c(ccc(Cl)c2Cl)C(=O)C1(F)c1ccccc1 (configuration not stated) | -99 | i | i | i | i
Cc1ccc(-c2noc(-c3ccccc3C(=O)N3CCCC3)n2)cc1 | i | 16µM | i | i | 23µM
Cc1ccc(F)cc1NC(=O)COC(=O)COc1ccc(C#N)cc1 | i | i | i | i | ?
CN1CCN(c2ccccc2NC(=O)c2ccc(-c3ccccc3)cc2)CC1 | -59 | ? | ? | ? | 16µM
C/C=C1\NC(=O)[C@H](C)NC(=O)[C@@H](NC(=O)[C@H](Cc2ccc(O)cc2)NC(=O)[C@@H](NC(=O)/C(C)=C/C)C(C)C)[C@@H](C)OC(=O)[C@H](CCCc2ccc(O)cc2)NC(=O)[C@@H](CCC(=O)OC)NC1=O | i | i | i | i | i
Cc1ccc(NC(=O)c2sc3nc(-c4cccs4)ccc3c2N)cc1F | nt | i | nt | nt | ?
Cc1cc(C)c(NC(=O)C(C)n2nc(C)c3sc4ccccc4c3c2=O)c(C)c1 (configuration not stated) | nt | i | nt | nt | i
Cc1ccc(NC(=O)Cc2ccsc2)cc1S(=O)(=O)N1CCOCC1 | i | i | i | i | i
COC(=O)c1cc(=O)nc2sc(-c3cccs3)nn12 | i | i | i | i[9.24 µM] | i
CCCc1nc2sc3c(SCC(=O)NCc4ccco4)ncnc3c2c2c1CCC2 | i | ? | i | i | 18.4µM
CCOC(=O)c1sc(NC(=O)CSc2nccn2C)nc1C | i | i | i | i | i
COc1ccc(C(=O)C(CCCCC(CN(C)C)C(=O)c2ccc(OC)cc2)CN(C)C)cc1 (configuration not stated) | i | 21µM | ? | i | 5.8µM
Cc1ccc2occ(CC(=O)N(Cc3ccc(Cl)cc3)Cc3ccco3)c2c1 | nt | ? | nt | nt | 23µM
CCCCn1c(=N)n(CCOc2ccc(C)cc2)c2ccccc21 | nt | 4.6µM | ? | ? | 5.8µM
CC(C)(C)CC(C)(C)N=C1Nc2ccc([N+](=O)[O-])cc2N[C@]12C[C@H]1CCCC(=O)N3CC[C@@H](C2)[C@@H]13 | nt | 18µM | nt | nt | 11µM
CC1(C)CC(=O)c2cc(-c3nc(-c4ccc(Cl)cc4)cs3)c(=O)[nH]c2C1 | nt | ? | nt | nt | i
CN(C)c1ccc(/C=C/c2ccc3ccccc3[n+]2[O-])cc1 | nt | 20µM | nt | nt | 12.6µM
N#CC1=C(N)Oc2cc(N)ccc2C1c1ccccc1F (configuration not stated) | i | 7.3µM | 16µM | 15µM | 8.2µM
O=C(NC1CCCCCC1)C1CCN(S(=O)(=O)c2ccccc2)CC1 | i | i | i | i | i
CC1(c2ccccn2)Nc2ccccc2-c2nc3ccccc3n21 (configuration not stated) | i | 18.4µM | i | i | 16.4µM
O=C(c1ccc(COc2ccc(Cl)cc2)cc1)N1CCCCC1 | -63 | ? | i | i | ?
CCOC(=O)N1CCN(C(=O)Nc2cccc(Cl)c2)CC1 | i | i | i | i | i
CCc1nn(CC(=O)NCCCN2CCN(CC)CC2)c(=O)c2cc3occc3n12 | i | i | i | i | i
SMILES | IL-1B inflam inh | TDP1 cell CPT | HT1080 IDH1KD tx | HT1080-NT tox | TDP1 cell noCPT
CC(Sc1ccccc1)C(=O)NCCc1ccccc1 (configuration not stated) | i | i | i | i | i
Cc1ccc(OCc2nc3ccccc3n2CCOc2ccc(Cl)cc2)cc1 | nt | ? | nt | nt | 18.4µM
NC(=S)NNC(=S)Nc1ccccc1 | i | ? | i | i | ?
CCn1c(/C=C/c2c[nH]c3ccccc23)nc2ccccc2c1=O | i | ? | i | ? | 3.3µM
CCOc1ccc(Nc2nc(N3CCCCC3)nc(N3CCCCC3)n2)cc1 | i | i | i | i | ?
CCCCNC(=S)N1CCC(Cc2ccccc2)CC1 | ? | ? | i | ? | ?
